From PMC5540273 (PLoS ONE, 2017)
Where “and” joins values, the source holds several entries; their conditions need not be identical. Equal values may be shown once. Read-outs that look alike come from different tables or passages of the source.

Key:
Settings in all cases: n = 1
MST2 = system: T1, MST2
T1 construct: gene STK3

MST3 = system: T2, MST3
T2 construct: gene STK24

MST4 = system: MST4
MTOR = system: MTOR
MUSK = system: MUSK
MYLK2 = system: MYLK2
MYLK4 = system: MYLK4
MYLK = system: MYLK
MYO3A = system: MYO3A
MYO3B = system: MYO3B
[1] = concentration: 1 μM, replicates: in singlicate
[2] = concentration: 1 μM,replicates: in singlicate, 1 µM
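Further: KINOMEscan kinase panel screen.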

Cn1ccc2ncnc(Oc3ccc(NC(=O)Nc4ccccc4)cc3)c21
%Inh (MST2; [1]): 0%
%Inh (MST3; [1]): 0%
%Inh (MST4; [1]): 0%
%Inh (MTOR; [1]): 16%
%Inh (MUSK; [1]): 14%
%Inh (MYLK2; [1]): 2%
%Inh (MYLK4; [1]): 0%
%Inh (MYLK; [1]): 3%
%Inh (MYO3A; [1]): 5%
%Inh (MYO3B; [1]): 28%

Cc1ccccc1-n1cnc2c(N)ncnc21 [SKF-97510]
%Inh (MST2; [1]): 15%
%Inh (MST3; [1]): 18%
%Inh (MST4; [1]): 0%
%Inh (MTOR; [1]): 0%
%Inh (MUSK; [1]): 0%
%Inh (MYLK2; [1]): 0%
%Inh (MYLK4; [1]): 0%
%Inh (MYLK; [1]): 0%
%Inh (MYO3A; [1]): 0%
%Inh (MYO3B; [1]): 42%

O=C(Nc1n[nH]c2nc(-c3nccs3)c(Br)cc12)C1CCCC1 [SB-742609]
%Inh (MST2; [1]): 0%
%Inh (MST3; [1]): 0%
%Inh (MST4; [1]): 6%
%Inh (MTOR; [1]): 11%
%Inh (MUSK; [1]): 31%
%Inh (MYLK2; [1]): 90%
%Inh (MYLK4; [1]): 27%
%Inh (MYLK; [1]): 0%
%Inh (MYO3A; [1]): 0%
%Inh (MYO3B; [1]): 0%

COc1cc2ncn(-c3cc(OCC4CCCO4)c(C(N)=O)s3)c2cc1OC (stereo not drawn) [GSK204607]
%Inh (MST2; [1]): 1%
%Inh (MST3; [1]): 6%
%Inh (MST4; [1]): 0%
%Inh (MTOR; [1]): 11%
%Inh (MUSK; [1]): 1%
%Inh (MYLK2; [1]): 0%
%Inh (MYLK4; [1]): 81%
%Inh (MYLK; [1]): 19%
%Inh (MYO3A; [1]): 15%
%Inh (MYO3B; [1]): 0%

COc1ccc(CNC(=O)NC2CCN(c3ccnc(Nc4cc(OC)c(OC)c(OC)c4)n3)C2)cc1 (stereo not drawn) [GSK1379748]
%Inh (MST2; [1]): 1%
%Inh (MST3; [1]): 0%
%Inh (MST4; [1]): 0%
%Inh (MTOR; [1]): 14%
%Inh (MUSK; [1]): 2%
%Inh (MYLK2; [1]): 4%
%Inh (MYLK4; [1]): 2%
%Inh (MYLK; [1]): 10%
%Inh (MYO3A; [1]): 36%
%Inh (MYO3B; [1]): 0%

Clc1cc(Cl)cc(Nc2ccnc(Nc3cc(Cl)cc(Cl)c3)n2)c1 [GSK175726]
%Inh (MST2; [1]): 20%
%Inh (MST3; [1]): 9%
%Inh (MST4; [1]): 0%
%Inh (MTOR; [1]): 18%
%Inh (MUSK; [1]): 2%
%Inh (MYLK2; [1]): 11%
%Inh (MYLK4; [1]): 13%
%Inh (MYLK; [1]): 21%
%Inh (MYO3A; [1]): 10%
%Inh (MYO3B; [1]): 3%

Nc1ncnc2[nH]c(-c3ccccc3)nc12 [AH5015]
%Inh (MST2; [1]): 0%
%Inh (MST3; [1]): 0%
%Inh (MST4; [1]): 1%
%Inh (MTOR; [1]): 9%
%Inh (MUSK; [1]): 18%
%Inh (MYLK2; [1]): 0%
%Inh (MYLK4; [1]): 30%
%Inh (MYLK; [1]): 7%
%Inh (MYO3A; [1]): 8%
%Inh (MYO3B; [1]): 0%

Cc1ccc(NC(=O)Nc2cccc(C(F)(F)F)c2)cc1 [GSK955403]
%Inh (MST2; 1 µM): 57%
%Inh (MST3; 1 µM): 16%
%Inh (MST4; 1 µM): 0%
%Inh (MTOR; 1 µM): 0%
%Inh (MUSK; 1 µM): 0%
%Inh (MYLK2; 1 µM): 22%
%Inh (MYLK4; 1 µM): 0%
%Inh (MYLK; 1 µM): 32%
%Inh (MYO3A; 1 µM): 9%
%Inh (MYO3B; 1 µM): 0%

CC(C)(C)c1ccc(C(=O)Nc2cn3cc(Cl)ccc3n2)cc1
%Inh (MST2; [1]): 0%
%Inh (MST3; [1]): 0%
%Inh (MST4; [1]): 0%
%Inh (MTOR; [1]): 31%
%Inh (MUSK; [1]): 0%
%Inh (MYLK2; [1]): 0%
%Inh (MYLK4; [1]): 0%
%Inh (MYLK; [1]): 9%
%Inh (MYO3A; [1]): 7%
%Inh (MYO3B; [1]): 0%

Cc1csc(-c2nc(Nc3ccncc3)c3ccccc3n2)n1 [GW869640]
%Inh (MST2; [1]): 0%
%Inh (MST3; [1]): 11%
%Inh (MST4; [1]): 40%
%Inh (MTOR; [1]): 74%
%Inh (MUSK; [1]): 11%
%Inh (MYLK2; [1]): 5%
%Inh (MYLK4; [1]): 0%
%Inh (MYLK; [1]): 26%
%Inh (MYO3A; [1]): 2%
%Inh (MYO3B; [1]): 36%

CSc1nn2c(=O)cc(N3CCOCC3)nc2n1Cc1cccc(C(F)(F)F)c1C [GSK2363608]
%Inh (MST2; [2]): 9% and 1%
%Inh (MST3; [1]): 0%
%Inh (MST4; [2]): 90.3% and 0%
%Inh (MTOR; [2]): 13% and 28%
%Inh (MUSK; [2]): 12% and 4%
%Inh (MYLK2; [2]): 19% and 0%
%Inh (MYLK4; [2]): 17% and 0%
%Inh (MYLK; [2]): 6% and 0%
%Inh (MYO3A; [2]): 21% and 0%
%Inh (MYO3B; [2]): 0% and 14%

Cc1ccc(C(=O)Nc2ccc(Nc3ccnc4cc(-c5ccccn5)ccc34)cc2O)cc1.Cl [GW440146]
%Inh (MST2; [1]): 0%
%Inh (MST3; [1]): 0%
%Inh (MST4; [1]): 0%
%Inh (MTOR; [1]): 17%
%Inh (MUSK; [1]): 14%
%Inh (MYLK2; [1]): 6%
%Inh (MYLK4; [1]): 0%
%Inh (MYLK; [1]): 5%
%Inh (MYO3A; [1]): 11%
%Inh (MYO3B; [1]): 0%

Cc1cccc(-c2nc(-c3ccc(S(C)(=O)=O)cc3)sc2-c2ccnc(NCCc3ccccc3)c2)c1
%Inh (MST2; [1]): 4%
%Inh (MST3; [1]): 0%
%Inh (MST4; [1]): 32%
%Inh (MTOR; [1]): 0%
%Inh (MUSK; [1]): 0%
%Inh (MYLK2; [1]): 14%
%Inh (MYLK4; [1]): 12%
%Inh (MYLK; [1]): 0%
%Inh (MYO3A; [1]): 10%
%Inh (MYO3B; [1]): 0%

Cc1cc(N2Cc3ccccc3C2)nc(Nc2ccc(S(=O)(=O)N3CCOCC3)cc2)n1.Cl [GSK1669917]
%Inh (MST2; [1]): 0%
%Inh (MST3; [1]): 0%
%Inh (MST4; [1]): 0%
%Inh (MTOR; [1]): 9%
%Inh (MUSK; [1]): 0%
%Inh (MYLK2; [1]): 0%
%Inh (MYLK4; [1]): 0%
%Inh (MYLK; [1]): 12%
%Inh (MYO3A; [1]): 0%
%Inh (MYO3B; [1]): 0%

COC(=O)c1c(-c2ccccc2)c2cc(OC)ccc2c(=O)n1Cc1ccccc1
%Inh (MST2; [1]): 26%
%Inh (MST3; [1]): 20%
%Inh (MST4; [1]): 0%
%Inh (MTOR; [1]): 0%
%Inh (MUSK; [1]): 11%
%Inh (MYLK2; [1]): 0%
%Inh (MYLK4; [1]): 8%
%Inh (MYLK; [1]): 0%
%Inh (MYO3A; [1]): 9%
%Inh (MYO3B; [1]): 0%
